Reference: the supplement of paper PMC4894684
“And” between values parts separate entries of the source, which are not always exact repeats. Equal entries are not always repeated. Structures can show the parent of a compound that is named as a salt. ± gives the standard deviation of the averaged measurements. Hit rate of the full screen: of about 1,000 compounds, about 15 (2%) showed an effect of 50% or more. For the sample, strong results were picked, then their nearest neighbours and some compounds at random.

test system: HFF; experiment: uninfected host cell viability relative to vehicle control; higher = less host cell toxicity; conditions: 5 µM; 72 h; oxygen 21 %

Structure (SMILES) | uninfected host cell viability
Cc1ccccc1C(=O)c1ccc(Nc2ccc(Br)cc2N)cc1Cl | 84 ± 2.2%
O=C(/C=C/c1ccccc1)NC(NC(=S)Nc1cccc2cccnc12)C(Cl)(Cl)Cl (stereo not drawn) [Salubrinal] | 84.55 ± 0.26%
CCOc1cc(CC(=O)N[C@@H](CC(C)C)c2ccccc2N2CCCCC2)ccc1C(=O)O [Repaglinide] | 93.7 ± 2.1%
CC(=O)OCCNC(=O)c1cccnc1 [N-[2-(Acetoxy)ethyl]-3-pyridinecarboxamide] | 82.8 ± 3.4%
COc1ccc(-n2[nH]c3c4c(ncc3c2=O)CCCCC4)cc1 | 92.03 ± 0.15%
C[C@@H](CN1CCC(n2c(=O)[nH]c3cc(Cl)ccc32)CC1)NC(=O)c1ccc2ccccc2c1 | 94.4 ± 5.7%
COc1ccc(NC(=O)c2cc(OCCCN(C)C)nn2Cc2ccccc2)cc1 [CFM 1571 hydrochloride] | 81.7 ± 2%
Cc1oncc1C(=O)Nc1ccc(C(F)(F)F)cc1 [Leflunomide] | 93.41 ± 0.27%
CCOCC(O)COc1ccc(NC(=O)CC[S+](C)C)cc1 (stereo not drawn) [Suplatast tosylate] | 97.7 ± 1.6%
CCN(CC)CCCC(C)Nc1nc(C)cc(Nc2ccc3nc(C)cc(N)c3c2)n1 (stereo not drawn) | 80.4 ± 1.2%
CC(C)[C@H]1c2ccc(F)cc2CC[C@@]1(CCN(C)CCCc1nc2ccccc2[nH]1)OC(=O)C1CC1 [NNC 55-0396 dihydrochloride] | 15.68 ± 0.031%
O=C1c2ccccc2S(=O)(=O)N1CCCCN1CCN(c2ncccn2)CC1 [Ipsapirone] | 87.04 ± 0.35%
CCS(=O)(=O)N1CCC[C@@H]2CN3CCc4cc(OC)ccc4[C@@H]3C[C@@H]21 | 85.4 ± 2.9%
COc1cc2ncn(-c3cc(OCc4ccccc4C(F)(F)F)c(C(N)=O)s3)c2cc1OC | 83.8 ± 1.1%
COc1ccc(OC)c2c(=S)c3ccccc3[nH]c12 | 76.9 ± 3.1%
CC(C)NCC(O)c1ccc2ccccc2c1 (stereo not drawn) [Pronethalol hydrochloride] | 85.9 ± 2.6%
COc1cc(Br)c(S(=O)(=O)Nc2ccc(Cl)c(O[C@@H]3CCN(C)C3)c2)cc1OC | 96.9 ± 3%
Cc1c(C(=O)N(C)C2CCCCC2)sc2nc3ccc(N)cc3n12 | 83.6 ± 2.2%
CCOc1ccc(Nc2nc(-c3c(C)nc4ccccn34)cs2)cc1 | 73.8 ± 2.5%
Cc1cc(/C(=C/Nc2ccc(Cl)cc2)C(=O)Nc2ccc(Cl)cc2)on1 | 86.9 ± 4.8%
O=c1ncccn1[C@@H]1O[C@H](CO)[C@@H](O)[C@H]1O [Zebularine] | 90.802 ± 0.032%
Cc1ccc2c(c1)c1c3n2CCNC3CCC1 (stereo not drawn) [Pirlindole mesylate] | 88 ± 6.3%
CCC(=O)NC[C@H](Cc1ccc(OCCc2nc(-c3ccccc3)oc2C)cc1)N/C(C)=C\C(=O)c1ccc(C(F)(F)F)cc1 | 102 ± 1.4%
O=C(O)c1ccc(C=C2SC(=S)N(c3cccc(C(F)(F)F)c3)C2=O)cc1 | 87.8 ± 0.91%

Structure (SMILES) | uninfected host cell viability
Cc1nn(C)c2nc(NNC(=O)Nc3cc(Cl)nc(Cl)c3)cc(C(C)C)c12 | 89.2 ± 3.1%
Oc1nc(-c2ccc(C(F)(F)F)cc2)nc2c1CSCC2 | 83.2 ± 2.4%
Cc1cc(C)cc(C(=O)N(C)[C@H](Cc2ccc(-c3ccccc3)cc2)C(=O)N[C@@H](Cc2c[nH]c3ccccc23)C(=O)O)c1 | 83.95 ± 0.62%
CN1c2cc3c(cc2N=C(c2ccc(C(=O)O)cc2)c2ccccc21)C(C)(C)CCC3(C)C | 100 ± 8.6%
O=C(c1ccc(F)cc1)C1CCN(CCn2c(=S)[nH]c3ccccc3c2=O)CC1 [Altanserin hydrochloride] | 83.2 ± 2.8%
CC(C)n1nnc2cc(C(=O)O)ccc21 | 100 ± 2.3%
CCc1cc2c(c(CC)n1)CCC(=O)N2Cc1ccc(-c2ccccc2-c2nn[nH]n2)cc1 [ZD 7155 hydrochloride] | 94.11 ± 0.49%
CC1c2ccccc2CN1CC1=NCCN1 (stereo not drawn) | 89 ± 2.3%
COC(=O)C[C@](O)(CCCC(C)(C)O)C(=O)O[C@@H]1C(OC)=C[C@]23CCCN2CCc2cc4c(cc2[C@H]13)OCO4 [Homoharringtonine] | 28.6 ± 2.8%
CC(/C=C/c1cccc(Oc2ccc(F)cc2)c1)N(O)C(N)=O (stereo not drawn) | 82.8 ± 3.7%
Cc1cc(NC(=O)Nc2ccc(N(C)C)cc2)c2cc(F)cc(F)c2n1 | 85.86 ± 0.3%
OC(c1ccccc1)C1CCN(CCc2ccccc2)CC1 (stereo not drawn) | 101 ± 7.3%
O=C(NCCCCN1CCN(c2cccc(Cl)c2Cl)CC1)c1ccc2c(c1)Cc1ccccc1-2 | 88.9 ± 4%
O=C(Nc1ccccc1)N[C@@H]1C[C@@H](C(=O)O)Nc2cc(Cl)cc(Cl)c21 | 87.6 ± 1.1%
CCC(NC(C)C)C(O)c1ccc(O)c2[nH]c(=O)ccc12 (stereo not drawn) [Procaterol hydrochloride] | 87.5 ± 1.7%
CC(C1=C(CCN(C)C)Cc2ccccc21)c1ccccn1 (stereo in doubt) [(S)-(+)-Dimethindene maleate] | 94.3 ± 0.97%
CCC(=O)NC1Cc2ccccc2C(c2ccccc2)C1 (stereo not drawn) | 99.58 ± 0.97%
c1ccc2oc(C3=NCCN3)cc2c1 [2-BFI hydrochloride] | 84.5 ± 0.93%
Cc1cc(C)c(S(=O)(=O)Nc2cccc(C(F)(F)F)c2)c(C)c1 | 82.4 ± 6.6%
Clc1cccc(Nc2nnc(-c3ccccc3)c3ccccc23)c1 | 85.8 ± 0.91%
COC(=O)C1=C(C)NC(C)=C([N+](=O)[O-])[C@H]1c1ccccc1C(F)(F)F | 68.2 ± 1.7%
NC(=O)N1C(=O)/C(=C(\O)c2cccs2)c2cc(Cl)ccc21 [Tenidap] | 89.1 ± 2%
C[S+]([O-])c1ccc(-c2nc(-c3ccc(F)cc3)c(-c3ccncc3)[nH]2)cc1 (stereo not drawn) | 89.4% and 88.6%
COCCNC(=O)COc1ccc(OCCNC[C@H](O)COc2ccccc2)cc1 [ZD 7114 hydrochloride] | 83.8 ± 2.3%
